This is part of a sample that, as a whole, favours compounds with a hit. Of some 83,000 tested, about 20% had one in any assay.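 Method: cells in 96-well plates; compound added at one concentration; 48 h incubation; percent growth measured; values under 10 scored active.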 Unmarked numbers belong to inactive results. The source made the active and inactive calls.

Test systems include NCI-H23 lung; NCI-H226 lung; NCI-H322M lung; HOP-62 NSCLC; NCI-H460 lung; HOP-92 NSCLC; NCI-H522 lung; A549/ATCC NSCLC; 786-0 renal; COLO 205 colon; DU-145 prostate; K-562 leukemia; MALME-3M melanoma; MDA-MB-231 breast; RXF 393 renal; SF-268 CNS; SF-295 CNS; SF-539 CNS; UACC-257 melanoma; M14 melanoma.
Assay in all cases: NCI-60 one-dose screen, 48 h (100 = growth as untreated, 0 = no growth, -100 = all killed)
Common to all, as to settings: 10 µM unless noted

In the case of `CCN=C1C=CC(=C(c2ccc(N(C)C)cc2)c2ccc(N(C)C)cc2)c2ccccc21`, the growth is -5.87% (active) in the assay with NCI-H23 lung; -7.49% (active) in the assay with NCI-H226 lung; -30.1% (active) in the assay with NCI-H322M lung; -55.5% (active) in the assay with HOP-62 NSCLC; -36.8% (active) with NCI-H460 lung; -21.5% (active) with HOP-92 NSCLC. In addition, the growth in the assay on NCI-H522 lung is -36.8% (active); in the assay on A549/ATCC NSCLC, 1.14% (active); in the assay with 786-0 renal, -11% (active); with COLO 205 colon it was -79% (active); with DU-145 prostate it was 1.96% (active); in the assay with K-562 leukemia, 10.9%. Also, the growth in the assay with MALME-3M melanoma was -48.4% (active); in the assay on MDA-MB-231 breast, -12% (active); in the assay with RXF 393 renal it was -29.2% (active); in the assay on SF-268 CNS, -8.78% (active); in the assay on SF-295 CNS it was -37.5% (active); in the assay on SF-539 CNS, -57.4% (active). Besides, the values for the growth in the assay on UACC-257 melanoma and with M14 melanoma were -10.1% (active) and -42.2% (active), respectively.

Turning to `CCn1cc(CNc2ccc(C(=O)Nc3cc4cc(OC)c(OC)cc4c(C)n3)cc2)c(C)n1`, the growth is 9.61% (active) in the assay on NCI-H23 lung; 20.5% in the assay on NCI-H226 lung; 85.1% with NCI-H322M lung; 12.8% in the assay on HOP-62 NSCLC; 58.1% with NCI-H460 lung; 78.6% in the assay with HOP-92 NSCLC. Moreover, the growth in the assay on NCI-H522 lung was -10.1% (active); with A549/ATCC NSCLC, 29.5%; in the assay on 786-0 renal, 70.9%; with COLO 205 colon, 28.9%; in the assay on DU-145 prostate, 56.3%; in the assay with K-562 leukemia, 15.6%. In addition, the growth in the assay on MALME-3M melanoma is 25.2%; with MDA-MB-231 breast it was 74.7%; in the assay on RXF 393 renal, 90.9%; with SF-268 CNS, 48.6%; in the assay on SF-295 CNS it was 30.4%; in the assay on SF-539 CNS, 75.5%. In addition, the growth in the assay on UACC-257 melanoma is 48.1%; in the assay with M14 melanoma it was 22.1%.

As to `CCN(CC)CCOc1nc2c3ccc(Cl)cc3nn2c2ccccc12`, the growth in the assay with NCI-H23 lung is 34.5%; with NCI-H226 lung it was 47.1%; in the assay with NCI-H322M lung, 29.2%; with HOP-62 NSCLC, 42.3%; in the assay with NCI-H460 lung it was 11.4%; in the assay on HOP-92 NSCLC, -3.36% (active). The growth is 27.9% in the assay on NCI-H522 lung; 16.3% in the assay with A549/ATCC NSCLC; 23.6% in the assay with 786-0 renal; 4.4% (active) in the assay with COLO 205 colon; 26.4% in the assay on DU-145 prostate; 1.82% (active) in the assay on K-562 leukemia. For the same compound, the growth in the assay on MALME-3M melanoma is 35.8%; in the assay with MDA-MB-231 breast, 21.3%; in the assay with RXF 393 renal, 7.71% (active); in the assay on SF-268 CNS, 44.6%; with SF-295 CNS, 29%; in the assay on SF-539 CNS, 17.8%. The growth is 16.1% in the assay with UACC-257 melanoma and 44.5% in the assay with M14 melanoma.

Regarding `O=c1nc(Nc2nc3ccccc3s2)[nH]c(=O)c2ccccc12`, the growth with NCI-H23 lung was 99.1%; in the assay on NCI-H226 lung, 92.8%; with NCI-H322M lung it was 105%; in the assay with HOP-62 NSCLC, 91.2%; in the assay on NCI-H460 lung it was 103%; with HOP-92 NSCLC, 83.4%. Also, the growth in the assay on NCI-H522 lung is 96.8%; in the assay with A549/ATCC NSCLC, 106%; with 786-0 renal, 96%; with COLO 205 colon, 112%; in the assay with DU-145 prostate it was 106%; in the assay on K-562 leukemia, 95.9%. For the same compound, the growth in the assay with MALME-3M melanoma was 99.7%; in the assay on MDA-MB-231 breast, 98.3%; with RXF 393 renal, 98.1%; in the assay with SF-268 CNS it was 102%; with SF-295 CNS, 99.3%; in the assay on SF-539 CNS, 97.5%. Also, the values for the growth in the assay with UACC-257 melanoma and with M14 melanoma were 107% and 101%, respectively.

`C/C(=N\O)C(=O)NCCCCCC(=O)Nc1ccccc1`: the growth is 99.2% in the assay with NCI-H23 lung; 110% in the assay on NCI-H226 lung; 103% in the assay on NCI-H322M lung; 102% with HOP-62 NSCLC; 111% in the assay on NCI-H460 lung; 94.4% in the assay on HOP-92 NSCLC. The growth in the assay on NCI-H522 lung is 91.1%; with A549/ATCC NSCLC it was 97%; with 786-0 renal, 94.4%; in the assay on COLO 205 colon, 108%; in the assay with DU-145 prostate, 114%; with K-562 leukemia, 99.7%. In addition, the growth is 98.9% in the assay with MALME-3M melanoma; 100% in the assay with MDA-MB-231 breast; 121% with RXF 393 renal; 100% in the assay with SF-268 CNS; 101% in the assay on SF-295 CNS; 107% in the assay with SF-539 CNS. Besides, the results for the growth in the assay with UACC-257 melanoma and in the assay with M14 melanoma were 98.6% and 107%, respectively.

For the compound `C=CCn1c(SCC(=O)Nc2ccc(C(=O)/C=C/c3cc(OC)c(OC)c(OC)c3)cc2)nnc1-c1cc(-c2ccc(OC)cc2)nc2ccccc12`, the growth was 93.4% with NCI-H23 lung; 94% with NCI-H226 lung; 97.5% in the assay on NCI-H322M lung; 96.5% in the assay on HOP-62 NSCLC; 88.9% in the assay on NCI-H460 lung; 77.4% in the assay on HOP-92 NSCLC. Besides, the growth was 86.3% with NCI-H522 lung; 98.1% in the assay with A549/ATCC NSCLC; 88.7% in the assay with 786-0 renal; 104% with COLO 205 colon; 96.5% in the assay with DU-145 prostate; 83.1% in the assay with K-562 leukemia. Also, the growth in the assay with MALME-3M melanoma is 95.3%; in the assay with MDA-MB-231 breast it was 76.8%; in the assay with RXF 393 renal it was 89.5%; in the assay with SF-268 CNS, 91.4%; in the assay with SF-295 CNS, 106%; in the assay with SF-539 CNS, 90.9%. The growth is 100% with UACC-257 melanoma and 107% in the assay with M14 melanoma.

With `COc1ccccc1-n1c(-c2cc(O)ccc2C)cn2c3c(=O)[nH]c(=O)n(C)c3nc12`, the growth in the assay on NCI-H23 lung is 90.6%; in the assay on NCI-H226 lung, 107%; in the assay on NCI-H322M lung, 36%; with HOP-62 NSCLC, 68.2%; in the assay with NCI-H460 lung, 91.6%; with HOP-92 NSCLC, -1.51% (active). Moreover, the growth in the assay on NCI-H522 lung is 44.5%; in the assay with A549/ATCC NSCLC it was 66.3%; with 786-0 renal it was 52.8%; with COLO 205 colon, 84.2%; with DU-145 prostate, 79.3%; in the assay on K-562 leukemia, 25.3%. Moreover, the growth in the assay with MALME-3M melanoma is 89.9%; with MDA-MB-231 breast it was 41.2%; with RXF 393 renal, 19.2%; in the assay with SF-268 CNS, 60.3%; in the assay on SF-295 CNS, 89.8%; with SF-539 CNS, 72.6%. The values for the growth in the assay with UACC-257 melanoma and in the assay with M14 melanoma were 83.8% and 92.2%, respectively.

The values above are taken from PubChem BioAssay (NCI).
